Reference: PubChem BioAssay AID493170 (National Center for Advancing Translational Sciences (NCATS), 2011)
Inconclusive results are not listed. Entries that show only a call come without a potency. Active and inactive are the calls of the source. Calls follow the shape of the dose curve; as a rule, active = well fitted inhibition curve with a large enough effect; inconclusive = small, poorly fitted or top-dose-only effect, or effect the other way; inactive = flat fitted curve, though single readings scatter.

molecular target: Ubiquitin carboxyl-terminal hydrolase 2 (Homo sapiens) (UniProt O75604); assay: Ub-rhodamine 110 based assay for inhibitors Ubiquitin-specific Protease USP2a; conditions: USP2a Ub-rhodamine110 cleavage, fluorescence; series mostly up to 38.3 µM; also: nearly all actives have a fitted effect of over 50% in size
Method in brief: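 Kinetic fluorescence (485/531 nm) read each minute over 7 min after adding Ub-Rhod110 (150 nM final) to USP2a (5 nM final). The enzyme had 30 min RT exposure to compounds beforehand in Tris pH 8.0 buffer with CaCl2, CHAPS and beta-ME.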
Potency is read from the fitted curve at half-maximal effect.

Sequence of Ubiquitin carboxyl-terminal hydrolase 2 (Homo sapiens) (O75604 whole entry, looked up): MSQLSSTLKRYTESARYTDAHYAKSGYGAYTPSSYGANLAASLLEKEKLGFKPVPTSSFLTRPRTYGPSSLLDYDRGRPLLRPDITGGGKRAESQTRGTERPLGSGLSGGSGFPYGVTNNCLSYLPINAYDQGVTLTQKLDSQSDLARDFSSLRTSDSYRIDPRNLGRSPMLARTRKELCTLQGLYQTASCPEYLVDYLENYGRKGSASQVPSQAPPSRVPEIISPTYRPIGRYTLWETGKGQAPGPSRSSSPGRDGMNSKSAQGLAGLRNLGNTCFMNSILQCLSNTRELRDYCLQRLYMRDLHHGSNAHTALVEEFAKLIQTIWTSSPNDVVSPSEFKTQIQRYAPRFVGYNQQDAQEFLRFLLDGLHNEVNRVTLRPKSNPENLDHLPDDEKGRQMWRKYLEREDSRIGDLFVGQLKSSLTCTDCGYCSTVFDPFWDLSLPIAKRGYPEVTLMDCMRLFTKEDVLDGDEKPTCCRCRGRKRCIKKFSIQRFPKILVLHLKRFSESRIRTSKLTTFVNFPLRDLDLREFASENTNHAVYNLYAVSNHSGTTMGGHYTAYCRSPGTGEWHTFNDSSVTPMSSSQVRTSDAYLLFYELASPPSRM

Compound | Potency
Cc1ccc(/C=C2/SC(=S)N(c3ccc(S(=O)(=O)Nc4nccs4)cc3)C2=O)cc1 | 3.55 µM (active)
CC1CCCC(NC(=O)C2N(CCCN3CCCC3)C(=O)C3C(C(=O)Nc4ccc(Cl)cc4)C4C=CC32O4)C1C (configuration not stated) | inactive
O=C(Nc1ccc(Oc2ccc(Cl)cc2)cc1)c1ncn[nH]1 | inactive
Cc1ccc(S(=O)(=O)N2CCOCC2)cc1NC(=O)CN1C(=O)NC(C)(c2ccc(Cl)cc2Cl)C1=O (configuration not stated) | inactive
COc1ccc(OCC(=O)Nc2ccccc2OC)cc1 | inactive
COc1ccc(S(=O)(=O)N2CCCC2C(=O)NCc2cccs2)cc1 (configuration not stated) | inactive
COc1ccc(CC(=O)c2ccccc2C(=O)O)cc1 | inactive
O=C(Nc1cccc(-c2nn[nH]n2)c1)c1ccc(Br)s1 | inactive
O=C(O)CC(C(=O)O)N1C(=O)/C(=C/C=C/c2ccco2)SC1=S (configuration not stated) | inactive
COCCn1c(CN(Cc2ccccc2)Cc2ccccc2)nc2c1c(=O)n(C)c(=O)n2C | inactive
Cc1ccc(C)n1-c1cc(S(=O)(=O)N2CCOCC2)ccc1N1CCCC1 | inactive
CCN=C1SC(C(=O)Nc2cccc(OCC)c2)CC(=O)N1CC (configuration not stated) | inactive
CCCCCCCCCCCCCCCC[N+](C)(C)CCN(Cc1ccc(OC)cc1)c1ncccn1 | 11.2 µM (active)
CC(C)n1c(/C=C/[C@H](O)C[C@H](O)CC(=O)O)c(-c2ccc(F)cc2)c2ccccc21 | inactive
Cc1ccc(CN2C(=O)N/C(=C\c3cccn3-c3cccc(C(=O)O)c3)C2=O)cc1 | inactive
Cc1cccc(NCc2nc(-c3ccccc3)no2)c1 | inactive
NC(=O)C[C@@H]1N[C@]2(C(=O)Nc3ccccc32)[C@@H]2C(=O)N(c3cc(C(F)(F)F)ccc3Cl)C(=O)[C@H]12 | inactive
Cc1ccc(S(=O)(=O)N2[C@@H](c3ccc(C(C)(C)C)cc3)C(C(=O)O)=CC[C@H]2c2cccc(Cl)c2)cc1 | 5.62 µM (active)
C=C1c2c(Cl)ccc(O)c2C(O)=C2C(=O)[C@]3(O)C(O)=C(C(N)=O)C(=O)[C@@H](N(C)C)[C@@H]3[C@@H](O)C12 (some centres not stated) | 6.31 µM (active)
CC[n+]1c(/C=C/N(C)c2ccccc2)n(-c2ccccc2)c2ccc(-c3nc4ccccc4s3)cc21 | inactive
C#CCOCCOCCOCCNc1nc(N2CCN(C(=O)CCCCCCCCCCNC(=O)[C@H](CCCCN)n3cc(CCO)nn3)CC2)nc(N2CCN(C(=O)CCCCCCCCCCNC(=O)[C@H](CCCCN)n3cc(C[C@@H](C)CC)nn3)CC2)n1 | inactive
O=C(c1cc(-c2ccco2)on1)N1CCc2ccccc2C1 | 10 µM (active)
